Insulin prom inh = TRM-6 insulin promoter activity inhibition. TRM-6 cells (human fetal islet line), insulin promoter-eGFP reporter, imaging; reporter expression induced with tamoxifen. inhibition, % at 2 µM. 130,000 compounds, 0.9% hits. AID 1273;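 active means inhibition above the mean plus 3 SD, with well images judged a real hit on visual review, cut at about 60% in these data, passing the limit was not always enough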
WT yeast gro inh = growth inhibition of WT yeast, mitochondrial fusion screen; mitochondrial fusion phenotypic screen, WT strain; inhibition, % at 10 µM; 190,000 compounds, 2.1% hits; AID 1362; in the data active means inhibition above about 58%; tested in S. cerevisiae
Ins promoter up = MIN6 insulin promoter up-regulation | z-score at 5 µM | 190,000 compounds, 0.3% hits | AID 1625 | MIN6 insulin promoter-GFP reporter, high-content imaging; stronger effect = higher value;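 active means z-score above 3 at 5 µM with at least 500 cells counted in the well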
Cl transport mod = modulates chloride dependent transport by human KCC2; Q9H2X9; KCC2 cells, thallium flux FluoZin-2 fluorescence; B-score of Tl+ flux slope (higher = more flux/activation; lower = inhibition) at 10 µM; 190,000 compounds, 2.2% hits;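 active means thallium flux slope and its plate-corrected score both differing from the plate sample mean at a set confidence after two filtering rounds, in either direction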;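 further: slope of fluorescence scaled to starting intensity during 10 to 20 s after thallium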
ROMK mod = modulators of human ROMK potassium channel. P48048. Tet-inducible ROMK, thallium flux fluorescence; actives lie on both sides. B-score at 10 µM. 130,000 compounds, 2% hits;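 active means signal ratio slope over the read window, or its plate-corrected B-score, at least 3 SD from the plate mean, either direction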;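 further: B-score of the F/F0 ratio slope over 7 to 12 s after thallium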
Target sequence (P48048 whole entry, looked up): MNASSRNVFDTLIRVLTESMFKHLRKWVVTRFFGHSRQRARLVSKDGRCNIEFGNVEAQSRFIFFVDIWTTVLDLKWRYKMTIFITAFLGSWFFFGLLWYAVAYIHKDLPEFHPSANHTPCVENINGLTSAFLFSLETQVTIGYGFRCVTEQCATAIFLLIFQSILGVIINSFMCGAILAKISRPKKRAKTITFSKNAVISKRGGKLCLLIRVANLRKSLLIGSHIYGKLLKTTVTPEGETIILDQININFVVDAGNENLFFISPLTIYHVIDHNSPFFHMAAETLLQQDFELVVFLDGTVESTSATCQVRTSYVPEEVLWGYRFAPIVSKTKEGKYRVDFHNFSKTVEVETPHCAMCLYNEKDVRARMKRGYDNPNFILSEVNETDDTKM
Lmaj promast = reduces viability of Leishmania major promastigotes; 200,000 compounds, 9% hits; resazurin fluorescence viability; inhibition, % at 10 µM; in the data active means inhibition above about 50%;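 further: promastigotes grown with compound for 44 hours at 28 °C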
Numbers without * were called inactive; · = not tested or not shown. An excerpt weighted towards active compounds, which were near 12% of everything screened.

SMILES	Insulin prom inh	WT yeast gro inh	Ins promoter up	Cl transport mod	ROMK mod	Lmaj promast
O=C1CCCN1CCCNS(=O)(=O)c1cccc(F)c1	·	-7	-0.62	0.71	-0.067	-1
C/C(CC(=O)Nc1ccc(Cl)c(C(F)(F)F)c1)=N\NC(N)=S	-20	-21	-0.51	0.56	-1.9	97*
Cc1cccc(OCC(O)CN2CCN(C3CCCCC3)CC2)c1 (stereo not given)	-63	-16	-0.68	0.28	0.79	91*
COc1ccc(C(=O)Nc2cccc(OC)c2)cc1	-18	13	1.9	·	·	-4
CCCCOc1ccc(C(=O)C(CN2CCOCC2)c2ccccc2)cc1 (stereo not given)	78*	19	·	0.023	·	101*
CC(C)C(=O)Nc1ccccc1C(=O)N/N=C/c1ccc([N+](=O)[O-])cc1	·	-7	-0.35	·	0.64	52*
COc1ccc(-c2c(C#N)c(N)nc3c2CCc2ccccc2-3)cc1OC	-87	26	·	·	·	14
CCOCCCn1c(SC(C(=O)Nc2cc(C)ccc2C)c2ccccc2)nnc1-c1ccc(Cl)cc1 (stereo not given)	·	7	-0.62	-1.1	-0.92	61*
Cc1ccc2nc(NC(=O)CSc3nncc(=O)n3N)sc2c1	20	13	0.14	-0.36	0.55	-3
Cn1c(=O)c(=O)n(C)c2cc(S(=O)(=O)CCC(=O)N3CCOCC3)ccc21	·	9	-1.6	0.52	·	1
Cc1ccc(-c2n[nH]c(=S)n2/N=C\c2ccco2)cc1	0	-13	1.2	2.2	-0.18	-4
COC(=O)c1ccccc1NC(=S)NC(NC(=O)c1ccccc1[N+](=O)[O-])C(Cl)(Cl)Cl (stereo not given)	-42	14	-0.15	·	·	96*
C/C(=N/NC(=O)Nc1ccccc1)c1ccc(C)cc1	0	5	0.49	0.036	0.18	51*
C/C(=N\NC(=O)c1cc(C)nc2ccccc12)c1cccs1	·	·	-0.12	1.9	·	·
CC(C)C(O)(C(=O)NNc1ccccc1)C(C)C	·	·	-0.33	-0.69	·	·
COC(=O)c1c(NC(=O)c2ccccc2)sc(C(=O)c2ccccc2)c1C	-26	-17	0.34	8.4*	·	15
Cc1cccc(OCC(=O)NCC(=O)N/N=C/c2cc(Br)ccc2OCc2ccccc2)c1	15	18	-0.42	-0.16	-0.24	92*
CN(C)CC(C)(C)CNC(=S)Nc1cc(S(=O)(=O)N2CCOCC2)ccc1Cl	·	-10	0.11	1.1	0.026	13
O=C(c1cc(COc2ccc(F)cc2Cl)on1)N1CCc2ccccc2C1	·	5	-0.44	-0.93	0.67	-7
O=[N+]([O-])c1ccc(Oc2cccc3cccnc23)c([N+](=O)[O-])c1	·	63*	-0.29	-0.29	·	30
NN/C(=C\[N+](=O)[O-])Nc1ccccc1	31	-5	-0.2	-0.69	·	8
CCN(CC)S(=O)(=O)c1ccc(OC)c(NC(=O)/C=C/c2ccco2)c1	·	·	-0.18	-0.78	·	·
CN(C)C(=S)Nn1c(-c2ccccc2)nc2ccccc2c1=O	28	-12	0.42	-0.014	1	-8
Cc1cc(OCCCCN2C(=O)NC(C)(C)C2=O)cc(C)c1Cl	-42	6	-0.2	-0.15	-0.096	4
CCCCCc1nc2ccccc2c(=O)n1NC(=O)c1c(O)c2cccc3c2n(c1=O)CCC3	-312	·	·	1.1	·	-2
SMILES	Insulin prom inh	WT yeast gro inh	Ins promoter up	Cl transport mod	ROMK mod	Lmaj promast
COc1ccccc1NCc1ccc([N+](=O)[O-])s1	21	-4	0.21	-1.3	·	60*
Cc1[nH]nc2c1C(c1ccc(F)cc1)C(C#N)=C(N)O2 (stereo not given)	-73	-30	0.21	-0.57	·	33
Cc1cccc(C)c1N(CC(=O)N/N=C/c1cc(Br)c(C)o1)S(C)(=O)=O	0	13	0.67	0.1	-0.0049	71*
NC(=S)N/N=C/c1ccc(-c2cc(Cl)c(Cl)cc2Cl)o1	·	27	-0.57	·	·	78*
CC1CCCN(C(=O)CSc2nnc(-c3cccnc3)n2C2CCCCC2)C1 (stereo not given)	-66	65*	0.34	0.32	·	-11
COc1ccc(C(=O)Nc2ccc(S(=O)(=O)N3CCc4ccccc43)cc2)cc1	-494	13	·	-0.5	0.18	54*
Cc1ccc(C(=O)NNC(=O)CSc2nc(N)cc(N)n2)cc1	23	-2	·	0.21	·	38
O=[N+]([O-])c1ccccc1S(=O)(=O)Oc1ccccc1/C=N/n1cnnc1	27	-21	-0.14	0.22	0.88	72*
COc1ccccc1N/C(=N/c1nc(C)cc(C)n1)NC(C)=O	50	-5	0.07	0.56	·	61*
Cc1cccc(C(=O)NC(NC(=S)Nc2ccc(S(N)(=O)=O)cc2)C(Cl)(Cl)Cl)c1 (stereo not given)	22	-18	0.2	-0.095	-0.52	54*
